mHTT-CaM PPI inh: disrupts binding of mutant huntingtin to calmodulin. P42858. 3.6% of 190,000 active. inhibition, % at 15 µM. AlphaScreen His-mHTT/GST-CaM binding, luminescence;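 note: 0% = both proteins with DMSO and 100% = one protein alone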
Pf apPOL inh: Pf-apPOL DNA polymerase inhibition. 0.25% of 210,000 active. Recombinant Pf-apPOL, molecular beacon fluorescence, 1.5 h. AID 1794808. inhibition, % at 10 µM
Numbers without * were called inactive; i = inactive; . = no result given; + = active, no number; ! = a repeat was not active. This is one part of a sample in which hits are shown more often than they occur. Cut-off read from the data, not from the text of the source: active = inhibition above about 50%; inactive = the rest.

SMILES	mHTT-CaM PPI inh	Pf apPOL inh
O=C(O)c1ccc2c(c1)ncn2-c1ccc(Br)cc1	1	-4
O=[N+]([O-])/C(C(Cl)=C(Cl)Cl)=C(\Sc1ccc(Cl)cc1)N1CCOCC1	11	-3
CCN1c2ccccc2-n2cccc2C12CCN(C(=O)Nc1ccccc1C)CC2	4	-2
COc1ccc(Cl)cc1S(=O)(=O)N1CCC(c2noc(-c3ccc(C)cc3)n2)CC1	-26	-7
O=C(O)CCn1c(O)c(C2=c3cc(Br)ccc3=NC2=O)sc1=S	17	.
CC1Cc2ccccc2N1C(=O)Cc1cc(-c2ccco2)on1 (centres undefined)	0	-3
O=C1C(Nc2ccc(Br)cc2)=C(N2CCCCC2)C(=O)c2ccccc21	95*	11
COc1cc(OC)cc(C2=Cc3ccccc3C(CC(=O)c3ccco3)N2c2ccc(-c3cncnc3)cc2)c1 (centres undefined)	97*	-6
O=C(Nc1nc(-c2ccccn2)cs1)c1ccc(Br)s1	100*	-1
CC(=O)c1cccc(NC(=O)C2CCCN(S(=O)(=O)c3ccc(Br)s3)C2)c1 (centres undefined)	0	2
COc1ccc(C(=O)Nc2nnc(-c3ccccc3)o2)cc1OC	12	-4
NS(=O)(=O)c1ccc(-n2cccc2/C=N/n2cnnc2)cc1	i	.
CCC(CC)NC(=O)C1CCc2sc(C(=O)N(C)C)cc2C1 (centres undefined)	0	-3
COc1ccc(C(=O)N(C)CC2(C)CCOCC2)cc1OC	-2	-2
Cc1ccc(-c2ccc(CN3C(C(C)C)C(=O)N(Cc4cn(CC5CCCCC5)nn4)CCS3(=O)=O)cc2)cc1 (centres undefined)	17	3
CN(C)C(=O)c1cc2c(s1)CCC(C(=O)NC1CCCCC1)C2 (centres undefined)	2	0
COc1cccc(N2C=C(C#N)S(=O)(=O)c3ccc(Cl)cc32)c1	3	-2
Cc1ccc(C)c(CNC(=O)c2cn3c(n2)CN(CC(C)C)CC3)c1	20	0
Cc1ccc(C)c(C2CC(c3ccc(F)cc3)=NN2C(=O)CN2CCOCC2)c1 (centres undefined)	50*	2
CCc1ccc(NC(=O)C2CCCN(c3nnc4ccccn34)C2)cc1 (centres undefined)	56*	-4
CCc1cccc(NC(=O)Nc2ccc3nnc(C)n3c2)c1	10	3
CCCOc1ccccc1/C=C1\C(=O)Nc2ccc(Br)cc21	97*	5
Cc1ccc(C(=O)N2CCCC(COc3ccc(C(=O)NC4CC4)cc3)C2)cc1F (centres undefined)	5	-1
COc1ccc(NC(=O)C2CCCN(c3cn[nH]c(=O)c3)C2)cc1OC (centres undefined)	7	8
O=C(Cn1cc(Cl)c([N+](=O)[O-])n1)N1CCNCC1	1	.
SMILES	mHTT-CaM PPI inh	Pf apPOL inh
COc1cccc(CN2CCc3c(cc(C(=O)NCc4ccc(F)cc4)n3C)C2)c1	54*	-4
Clc1ccc(C=Nc2c(-c3ccco3)nc3ccccn23)cc1	55*	-2
O=C(NCc1cccnc1)/C(=N\O)c1ccccn1	+	11
O=[N+]([O-])c1ccc(CSc2cccc3cccnc23)cc1	63*!	-5
O=C1N=c2ccc(F)cc2=C1c1sc(Nc2ccc(F)cc2)nc1O	22	-13
Cc1cc(Cl)ccc1OCC(O)CN1CCN(C)CC1 (centres undefined)	6	44
O=C(c1nnn(-c2ccccc2F)c1-c1ccccn1)N1CC=C(c2ccccc2)CC1	84*	-10
Cc1ccc(NS(=O)(=O)c2ccc(Cl)cc2)cc1	-22	5
CS(=O)(=O)NCC1CCC(C(=O)N2CCN(C(=O)c3ccco3)CC2)CC1 (centres undefined)	-15	-3
O=C1C2C(c3cccc(/C=C/c4ccccc4)c3)CC=CC2C(c2ccc(C(F)(F)F)cc2)N1Cc1ccccc1 (centres undefined)	-3	-4
CCN(CC)c1ccc2cc(C(N)=O)c(=Nc3ccccc3C)oc2c1	54*	2
Cc1ccc2[nH]cc(CCN3CC(C(=O)Nc4nncs4)CC3=O)c2c1 (centres undefined)	-6	5
COc1ccc(-c2sc(C(=O)O)cc2CC(=O)O)cc1	-5	0
COc1cc(C2C(C#N)=C(N)Oc3n[nH]c(-c4ccc(Cl)s4)c32)ccc1O (centres undefined)	60*	-2
O=C(c1cccc(N2CCNC(c3ccccc3)C2)n1)N1CCN(c2ccc(F)cc2)CC1 (centres undefined)	51*	-6
COc1ccc(NCN2C(=O)S/C(=C\c3ccccc3OC)C2=O)cc1	52*	7
CCOc1ccc(Nc2c([N+](=O)[O-])cc([N+](=O)[O-])c3cccnc23)cc1	29	-6
Cc1cc2[nH]c(C(=O)Nc3ccccc3C)c(CN3CCOCC3)c2s1	50*	-3
CCCN1CCN(c2ncc3c(n2)CCN(Cc2cccc(OC)c2)C3)CC1	9	-2
CCOC1=NN(c2ccc([N+](=O)[O-])cc2)C(=O)/C1=C/C=C/c1ccccc1OC	26	2
COc1ccc(C2CC(=O)Nc3n[nH]c(-c4ccccc4)c32)c(OC)c1 (centres undefined)	80*	1
CCOc1nccnc1NC1CCN(C(=O)c2ccnn2C)CC1	0	-5
CCCNC(=O)c1ccc2ncc3c(=O)n(-c4ccc(Cl)cc4)[nH]c3c2c1	58*	-2
Cc1ccc(N2C(=O)NC3CC2(C)Oc2ccc(Br)cc23)cc1C (centres undefined)	36	-2
O=C(Nc1ccc(F)cc1)N1CCC(n2cnc3ccc(Cl)cc3c2=O)CC1	1	-3
SMILES	mHTT-CaM PPI inh	Pf apPOL inh
COc1ccc(N/C(C)=C/C(=O)c2ccccc2)c(OC)c1	51*	-1
COc1ccc(C2/C=C\CN(C(=O)c3ccccc3)CC(=O)N2Cc2ccc(F)cc2)cc1 (centres undefined)	31	-1
CCc1ccc(-c2csc(Nc3cc(OC)c(Cl)cc3OC)n2)cc1	12	3
COc1ccc(-c2nc(-c3nnn(-c4ccc(F)cc4)c3C)no2)cc1OC	-6	-5
CCCCCC(=O)Nc1ncc2c(n1)CC(c1cc(OC)c(OC)c(OC)c1)CC2=O (centres undefined)	0	82*
CCCCCCC#Cc1cncc(C(=O)NNC(=O)Nc2ccc(OC(F)(F)F)cc2)c1	.	-3
Cc1ccc(Nc2nc(-c3ccc([N+](=O)[O-])cc3)cs2)cc1C	75*	-1
O=S(=O)(c1cccc2nsnc12)N1CCC(c2ccncc2)CC1	3	0
CCOc1ccc(/C=C2\SC(=O)N(CN3CCCCC3)C2=O)cc1OC	0	-6
C1CC(C2CCNCC2)CCN1	-2	.
CC1=NN(c2ccccc2)C(=O)/C1=C/c1ccc(Oc2ccc([N+](=O)[O-])cc2[N+](=O)[O-])cc1	52*	0
CCc1cc(-c2[nH]ncc2-c2ccccc2)c(O)cc1OC	100*	-2
O=C(O)CSc1cccc2cccnc12	11	-1
CCOC(=O)C1CCc2sc(NC(=O)c3cc(C4CC4)on3)nc21 (centres undefined)	2	6
CCOc1ccc2nc(NC(=O)c3ccc([N+](=O)[O-])cc3)sc2c1	0	-2
COc1cc(OC)c(NC(=O)c2cccnc2)cc1Cl	-2	-5
Cc1cccc(C(=O)N2CCc3c(c(-c4nc(-c5ccc(F)cc5)no4)nn3C)C2)c1	-7	-2

High-throughput results: PubChem, University of Kansas High Throughput Screening Laboratory
